Source: PubChem BioAssay AID743446 (Broad Institute, 2014)
Entries with a potency or affinity are not part of this list. Activity calls are given as the source filed them. The rule behind the calls is not given here.

Test: viability loss in HEK293 cells – cell-based, plate reader, cherry-picked samples, cytotoxicity control, dose response (AID 743446)
Conditions: stronger effect = lower value; at 26 µM unless noted

Structure (SMILES) | max activity
CCc1nc(Sc2nnnn2-c2ccccc2)c2c3c(sc2n1)CCCC3 | -13.3% (inactive)
CCS(=O)(=O)N1Cc2ccccc2CC1C(=O)Nc1nc2ccccc2s1 (centres undefined) | 11.4% [at 0.38 µM] (inactive)
O=C(CN1C(=O)c2ccccc2S1(=O)=O)c1ccc2c(c1)OCCCO2 | -22% [at 0.8 µM] (inactive)
CC(C)(C)n1ncc2c(=O)n(CC(=O)OCc3ccccc3)cnc21 | -10.3% [at 0.38 µM] (inactive)
Clc1ccc(-n2ncc3c(N4CCCC4)ncnc32)cc1 | 13.4% (inactive)
O=C(Cc1ccncc1)NCC[C@H]1CC[C@H](NC(=O)C2CCCC2)[C@H](CO)O1 | 13.9% [at 0.1 µM] (inactive)
O=C(c1cc(-c2ccc(Cl)cc2Cl)on1)N1CCOCC1 | 14.9% [at 0.05 µM] (inactive)
COc1ccccc1CNS(=O)(=O)c1ccc(N2CCCC2)cc1Br | -9.37% (inactive)
OC[C@H]1[C@@H](c2ccc(-c3ccc(F)cc3)cc2)[C@@H]2CN(Cc3ccccn3)CCCCN12 | -12.3% (inactive)
O=C(Cc1ccccc1Cl)Nc1cccnc1 | 17.2% [at 0.1 µM] (inactive)
COc1ccc(OCC(=O)Nc2nccs2)cc1 | 15.2% [at 1.6 µM] (inactive)
O=C(NCCc1ccccc1)c1ccc2nccnc2c1 | 9% (inactive)
C[C@H](CO)N1C[C@H](C)[C@H](CN(C)C(=O)Nc2ccccc2)OCCCC[C@H](C)Oc2ccc(NC(=O)Nc3ccc4c(c3)OCO4)cc2C1=O | 50.9% [at 0.195 µM] (inactive)
Cc1ccc2nc(-c3ccc(N)cc3)sc2c1 | 21.7% [at 3 µM] (inactive)
O=C(c1cc(-c2ccc(Cl)cc2Cl)on1)N1CCCC1 | 9.97% [at 0.8 µM] (inactive)
C[C@H](CO)N1C[C@H](C)[C@H](CN(C)Cc2ccccc2)Oc2c(NS(=O)(=O)c3cn(C)cn3)cccc2C1=O | 13% [at 1.6 µM] (inactive)
COCCCNc1ccn2nc(-c3ccccc3)cc2n1 | 42.6% [at 12 µM] (inactive)
CCCc1ccc(-c2ccc(F)c(N)c2)nc1 | -20.7% [at 12 µM] (inactive)
Cc1ccc(Nc2nc(-c3ccccc3)cs2)nc1 | -17.9% [at 0.05 µM] (inactive)
CC(C)N(C(=O)Nc1ccc2nsnc2c1)C(C)C | 12.5% (inactive)

Structure (SMILES) | max activity
Fc1ccc(-n2nnc(-c3cnc4ccccc4c3)n2)cc1 | 26.8% [at 1.6 µM] (inactive)
CCOC(=O)Nc1ccc(N2CCOCC2)c(S(=O)(=O)Nc2ccc(Cl)cc2)c1 | -19.3% (inactive)
CC(C)(C)C(=O)Nc1ccc(NC(=O)c2ccco2)nc1 | 11.3% [at 0.38 µM] (inactive)
C[C@H](CO)N1C[C@H](C)[C@@H](CN(C)CC2CCOCC2)Oc2ncc(Br)cc2C1=O | 4.11% (inactive)
COc1ccc2nc(-c3ccccn3)ccc2c1 | -37.6% (inactive)
COc1cc(NC(=O)c2cccc3c(-c4cnn(C)c4)coc23)cc(OC)c1OC | -34.1% (inactive)
COc1ccc(-c2cn3cc(C)ccc3n2)cc1F | 44.7% [at 12 µM] (inactive)
Cc1ccc(C(=O)NCCc2cccs2)cc1 | 37.3% [at 3 µM] (inactive)
CCCNC(=O)N1[C@H](C#N)[C@H](c2ccc(C#Cc3ccc(F)cc3)cc2)[C@H]1CO | -37% (inactive)
O=C(O)c1ccc(N/N=C/c2ccc(OC(=O)c3cccc(Cl)c3)cc2)cc1 | -7.42% [at 3 µM] (inactive)
O=C(Nc1cccc(C(=O)O)c1)Nc1ccc2c(c1)OCO2 | -18.7% [at 0.195 µM] (inactive)
Cc1cc(C(=O)COC(=O)c2ccccc2O)c(C)n1CC1CCCO1 (centres undefined) | -7.06% [at 6 µM] (inactive)
Cc1ccc(S(=O)(=O)N2CCCCC2)cc1NC(=O)c1ccc2c(=O)n3c(nc2c1)CCCCC3 | 45.8% [at 6 µM] (inactive)
COc1cccc(-c2cc(C(=O)Nc3cccc(O)c3)no2)c1 | -7.14% (inactive)
Cc1ccc(S(=O)(=O)N2CCCc3nc(-c4ccc(F)cc4)ccc32)cc1 | 43.2% [at 12 µM] (inactive)
O=C(CC1CS(=O)(=O)CC1CC(=O)Nc1ccc2c(c1)OCCO2)Nc1ccc2c(c1)OCCO2 (centres undefined) | 38.3% [at 0.8 µM] (inactive)
Nc1c(C(=O)Nc2cccc(C(=O)O)c2)sc2nc3c(cc12)CCCC3 | -12.6% [at 0.1 µM] (inactive)
COc1cc(SC)ccc1C(=O)Nc1ccc(Cl)cn1 | 19.7% [at 3 µM] (inactive)
O=C(C[C@H]1CC[C@H](NS(=O)(=O)c2cccc(F)c2)[C@@H](CO)O1)N1CCCCC1 | 20.1% [at 0.05 µM] (inactive)
